PubChem BioAssay (NCATS)
Values joined by “and” are separate entries in the source; they are usually repeats but may differ in a detail not shown here. Identical values can stand only once. Records with an inconclusive call do not appear. A number with no mark means an inactive call. Active and inactive are the calls of the source. Calls come from the whole dose curve; as a rule, active = well fitted curve in the direction sought with a large enough effect; inconclusive = small, poorly fitted or top-dose-only effect, or another doubt; inactive = no such curve, though single readings can be large; an effect the other way counts as inactive or inconclusive.

Assays:
[1] = target: Cellular tumor antigen p53 (Homo sapiens) (UniProt P04637); assay: Primary qHTS for small molecule compounds that upregulate eGFP-tagged delta133p53alpha (in N-terminal) cells. (AID 2060322); conditions: NCI-H358 eGFP-delta133p53alpha fluorescence, 24 h; activation: active compounds read high; note: nearly all actives have a fitted effect of over 75% in size; note: potency is the fitted concentration of half-maximal effect;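 for activation: series mostly up to about 56 µM; 0% = DMSO vehicle and 100% = reference activator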
Cellular tumor antigen p53 (Homo sapiens), sequence (P04637 whole entry, looked up): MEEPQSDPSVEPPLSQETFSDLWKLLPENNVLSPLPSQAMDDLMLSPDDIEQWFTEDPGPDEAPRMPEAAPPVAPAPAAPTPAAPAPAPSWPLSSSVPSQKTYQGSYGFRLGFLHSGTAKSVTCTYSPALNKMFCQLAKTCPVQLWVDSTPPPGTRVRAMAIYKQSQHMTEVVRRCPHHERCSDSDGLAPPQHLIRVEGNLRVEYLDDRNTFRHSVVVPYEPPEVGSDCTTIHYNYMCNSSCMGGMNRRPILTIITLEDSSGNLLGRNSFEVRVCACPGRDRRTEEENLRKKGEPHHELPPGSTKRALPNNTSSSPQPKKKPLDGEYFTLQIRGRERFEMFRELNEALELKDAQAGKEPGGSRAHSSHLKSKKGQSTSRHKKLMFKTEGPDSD
How it was run: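 NCI-H358 cells pre-induced 24 h with 10 ng/ml doxycycline to express N-terminal eGFP-delta133p53alpha, then dosed 24 h at 37C without doxycycline; fixed, Hoechst-stained, GFP intensity by laser scanning cytometry, normalized to DMSO (0%) and 57.5 uM 5-azacytidine (100%).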

[2] = target: Aldehyde dehydrogenase, mitochondrial (Homo sapiens) (UniProt P05091); assay: qHTS for Inhibitors of the Aldehyde Dehydrogenase Family (ALDH2) Primary screen (AID 2061308);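 note: plate controls were vehicle for no effect and reference inhibitor for full effect; nearly all actives have a fitted effect of over 55% in size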

| SMILES | activation [1] | Potency [2] | Potency [1] | activity change, negative = inhibition [2] |
| --- | --- | --- | --- | --- |
| C=C1CC[C@@H]2[C@](C)(CO[C@@H]3O[C@H](CO)[C@@H](O)[C@H](O)[C@H]3O)CCC[C@@]2(C)[C@@H]1CCC1=CCOC1=O | 10.7% | inactive | – | – |
| C=CCC1=C[C@]2(OC)[C@H](C)[C@@H](c3ccc(O)c(OC)c3)O[C@]2(OC)CC1=O | -15.2% | inactive | – | – |
| COc1cc(/C=C/C=O)cc(OC)c1O[C@@H]1O[C@H](CO)[C@@H](O)[C@H](O)[C@H]1O | -14.3% | inactive | – | – |
| C/C=C/C1=CC2=C(CO1)C(=O)[C@](C)(O)[C@H](OC(=O)c1c(O)cc(OC)c(O)c1C)C2 | 3.82% | inactive | – | – |
| CC1CCC2C(C(=O)O)=COC(O[C@@H]3O[C@H](CO)[C@@H](O)[C@H](O)[C@H]3O)C12 (stereo not given in full) | -3.57% | inactive | – | – |
| COc1cc(C(=O)OC[C@H]2O[C@@H](OC(C)(C)C(=O)O)[C@H](O)[C@@H](O)[C@@H]2O)cc(OC)c1O | -29.5% | inactive | – | – |
| COc1cc(C[C@H]2COC(=O)[C@@H]2Cc2ccc(O)c(OC)c2)ccc1O | -18.8% | inactive | – | – |
| COc1cc(/C=C/C(=O)O[C@H]2[C@H](O)[C@@H](CO)O[C@@]2(CO)O[C@H]2O[C@H](CO)[C@@H](O)[C@H](O)[C@H]2O)ccc1O | 16% | inactive | – | – |
| N#Cc1cnc2c(Cl)cc(NCc3cn(CCN4CCCCCC4)nn3)cc2c1Nc1ccc(F)c(Cl)c1 | – | inactive | 4.26 µM (active) | – |
| CC(/C=C/C1(O)C(C)CC(O)CC1(C)C)OC1OC(CO)C(O)C(O)C1O (stereo not given) | -12.2% | inactive | – | – |
| CC(=O)N[C@H]1[C@H](O[C@H]2CC[C@@]3(C)C(CC[C@]4(C)C3CC=C3C5CC(C)(C)CC[C@]5(C(=O)O)[C@H](O[C@@H]5O[C@H](CO)[C@@H](O)[C@H](O)[C@H]5O)C[C@]34C)C2(C)C)O[C@H](CO[C@@H]2OC[C@H](O)[C@H](O)[C@H]2O[C@@H]2OC[C@@H](O)[C@H](O)[C@H]2O)[C@@H](O)[C@@H]1O (stereo not given in full) | -9.16% | inactive | – | – |
| CC(CNS(=O)(=O)C(C)C)c1ccc(-c2ccc(C#N)cc2)cc1 (stereo not given) | -9% | inactive | – | – |
| C[C@@H]1O[C@@H](O[C@H]2[C@H](O[C@H]3[C@H](O[C@H]4CC[C@@]5(C)C(CC[C@]6(C)C5CC=C5[C@@H]7CC(C)(C(=O)O)C[C@@H](O)[C@]7(C)CC[C@]56C)[C@@]4(C)CO)O[C@H](C(=O)O)[C@@H](O)[C@@H]3O)O[C@H](CO)[C@H](O)[C@@H]2O)[C@H](O)[C@H](O)[C@H]1O (stereo not given in full) | -0.893% | inactive | – | – |
| CC1(C)C(O)CCC2(C)C1C(O)C=C1COC(=O)C12O (stereo not given) | 3.82% | inactive | – | – |
| COc1cc(Nc2ccc([N+](=O)[O-])cc2C(=O)O)cc2ccccc12 | -11.9% | inactive | – | – |
| CC(/C=C/C1(O)C2(C)COC1(C)CC(=O)C2)O[C@@H]1O[C@H](CO)[C@@H](O)[C@H](O)[C@H]1O (stereo not given in full) | 2.68% | inactive | – | – |
| COc1cc(C2Oc3c(OC)cc(/C=C/C(=O)OC4CC(O)(C(=O)O)CC(O)C4O)cc3C2CO)ccc1O (stereo not given) | -32.8% | inactive | – | – |
| COc1cc(/C=N\NC(=O)c2ccc3c(c2)OCO3)ccc1OCc1ccccc1 | 2.39% | inactive | – | – |
| CNCc1cc(-c2ccccc2F)n(S(=O)(=O)c2cccnc2)c1 | 12.5% | inactive | – | – |
| N#Cc1cc(F)cc(-c2nc(-c3ccccn3)no2)c1 | -12.4% | inactive | – | – |
| COC(=O)C1=COC(O[C@@H]2O[C@H](CO)[C@@H](O)[C@H](O)[C@H]2O)C2C(C)C(=O)CC12 (stereo not given in full) | -1.53% | inactive | – | – |
| CC1(C)CCC[C@@]2(C)[C@H]1[C@H](O)C=C1COC(=O)[C@@]12O | -4.58% | inactive | – | – |
| O=C(NO)c1ccc(CC(=O)N(CCO)c2ccccc2)cc1 | -8.59% and 7.82% | inactive | – | – |
| O=C(O[C@H]1[C@@H]2C=CO[C@@H](O[C@@H]3O[C@H](CO)[C@@H](O)[C@H](O)[C@H]3O)[C@@H]2[C@@]2(CO)O[C@@H]12)c1ccc(O)c(O)c1 | -2.68% | inactive | – | – |
| C[C@@H]1O[C@@H](O[C@H]2[C@H](O[C@H]3CC[C@@]4(C)C(CC[C@]5(C)C4CC=C4[C@@H]6CC(C)(C)CC[C@]6(C(=O)O[C@@H]6OC[C@H](O)[C@H](O)[C@H]6O[C@@H]6O[C@@H](C)[C@H](O[C@@H]7O[C@H](CO)[C@@H](O)[C@H](O)[C@H]7O)[C@H](O)[C@H]6O)[C@H](O)C[C@]45C)C3(C)C)O[C@H](CO)[C@@H](O[C@@H]3OC[C@@H](O)[C@H](O)[C@H]3O)[C@@H]2O)[C@H](O)[C@H](O)[C@H]1O (stereo not given in full) | -2.29% | – | – | -18.4% [at 11.2 µM] |
| C=C1CCC2[C@](C)(CO)CCC[C@@]2(C)[C@@H]1CCC1=CCOC1=O (stereo not given in full) | -7.14% | inactive | – | – |
| COC(=O)C1=COC(O[C@@H]2O[C@H](CO)[C@@H](O)[C@H](O)[C@H]2O)/C(=C\COC(=O)/C=C/c2ccccc2)C1CC(=O)OCCc1ccc(O)cc1 (stereo not given in full) | -0.763% | inactive | – | – |
| CC/C=C\CCO[C@@H]1O[C@H](CO[C@@H]2OC[C@H](O)[C@H](O)[C@H]2O)[C@@H](O)[C@H](O)[C@H]1O | -3.57% | inactive | – | – |
| C/C=C(\C)C(=O)OC1C(C)C2(O)C(C=C(CO)CC3(O)C(=O)C(C)=CC32)C2C(C)(C)C12OC(C)=O (stereo not given) | 8.93% | inactive | – | – |
| COc1cc([C@@H]2Oc3c(OC)cc(CCCO)cc3[C@@H]2CO[C@@H]2O[C@H](CO)[C@@H](O)[C@H](O)[C@H]2O)ccc1O | -9.16% | inactive | – | – |
